Measurements reported in PubChem BioAssay.
Active and inactive are the calls of the source.

test: E. coli growth modulation, two-sided OD650, primary screen, E. coli filamentation project, strain DRC41, 24 h (AID 1093); settings: OD650, 24 h, higher = more signal, called active from +8 up or from −8 down;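 note: MC1000 strain lacking acrAB efflux and sulA so SOS filamentation is blocked; test concentration not given here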

SMILES | z-score
CCOC(=O)C[C@H]1[C@H](OC(=O)c2cc3ccccc3oc2=O)[C@@H](NC(=O)CC(C)C)c2cc(OCCCO)ccc2N1C(=O)c1ccc2ccccc2n1 | -0.588 (inactive)
Cc1ccc(NN2C(C(O)c3c(F)cccc3Cl)C=CC3C(=O)N(C4CCCCC4)C(=O)C32)cc1 (centres undefined) | -0.0346 (inactive)
O=C1O[C@@H](c2ccccc2)[C@@H](c2ccccc2)N2[C@@H](c3ccc(OCCO)cc3)[C@]3(C(=O)Nc4ccc(C#CC5=CCCCC5)cc43)[C@@H](C(=O)NC[C@H](O)c3ccccc3)[C@H]12 | -0.749 (inactive)
CCCN1C(=O)[C@]2(Cc3ccccc31)N=C(c1ccc(OCCCO)cc1)O[C@@H]2c1ccccc1 | -0.0411 (inactive)
C[N+](C)(C)CCCCCCNC(=O)[C@@H]1C[C@@H]2C(=O)N3CCC[C@H]3C(=O)N2[C@@H]1c1ccc(O)cc1 | 0.2 (inactive)
CCOC(=O)C[C@H]1[C@H](OC(=O)c2ccc(C(=O)c3ccccc3)cc2)[C@@H](NC(=O)CC(C)C)c2cc(OCCCO)ccc2N1C(=O)c1ccccc1 | -0.747 (inactive)
CC1CC/C=C\[C@H]2OC34C=CCN(C(C)C)C(=O)[C@H]3N(CCO)C(=O)[C@@H]4C2C(=O)O1 (some centres undefined) | 1.48 (inactive)
[N-]=[N+]=Nc1ccccc1C[C@]1(C(=O)N2CCOCC2)COC(c2ccc(OCCCO)cc2)=N1 | 1.91 (inactive)
CCCCCCc1nc(Cc2cc(OC)c(OC)c(OC)c2)cc2c1[Si](C(C)C)(C(C)C)OC2 | -0.527 (inactive)

test: small-molecule microarray binders of probe aLefty2, primary screen, biochemical, biotinylated probe, 635/667 nm fluorescence (AID 1094); settings: higher = more signal;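 note: score merges spot fluorescence near 667 nm with spot signal-to-noise ratio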

SMILES | composite z-score
CO[C@H]1O[C@H](CO)[C@@H](OC(=O)Nc2ccc3c(c2)OCO3)[C@H](OC(=O)Nc2ccc3c(c2)OCO3)[C@@H]1OC(=O)Nc1ccc2c(c1)OCO2 | 0.0909
CCCC1(C(=O)OC)C=C2C(=C(C)C(=O)C2C)CN1 (centres undefined) | 0.0932
CO[C@H]1O[C@H](CO)[C@@H](OC(=O)Nc2ccccc2)[C@H](OC(=O)c2cc3ccccc3[nH]2)[C@H]1OC(=O)c1cc2ccccc2[nH]1 | -0.0107
O=C1O[C@H](c2ccccc2)[C@H](c2ccccc2)N2[C@H]1[C@@H](C(=O)O)[C@]1(C(=O)Nc3ccc(C#CCCO)cc31)[C@H]2c1ccccc1OCCO | -0.13
CCCCC[C@H]1OC[C@@]23C=C(Br)[C@@H](CC12)[C@@]1(CO1)C3=O (some centres undefined) | -0.231
CCCCN1CC=CC23O[C@@H]4/C=C\CCC(C)OC(=O)C4[C@H]2C(=O)N(CCCO)[C@@H]3C1=O (some centres undefined) | -0.186
CC[C@@H]1C=C(C(=O)O)[C@H](c2ccc(C#N)cc2)N1S(=O)(=O)c1ccc(C)cc1 | 0.283
O=C1[C@H]2C=C(I)[C@H](C[C@@H]2OCCOCCO)[C@@]12CO2 | -0.239
COCCOC(=O)N1C(=O)[C@@]2(c3cc(C#CC4=CCCCC4)ccc31)[C@H](C(=O)Nc1nc3ccccc3s1)[C@H]1C(=O)O[C@H](c3ccccc3)[C@H](c3ccccc3)N1[C@@H]2c1ccc(O)cc1 | -0.0823
COc1ccc([C@H]2OC[C@@H]3C[C@H](Cc4ccccc4)C(=O)N32)cc1 | -0.155
NC(=O)NCC#Cc1ccc2c(c1)[C@]1(C(=O)N2)[C@H](c2ccccc2OCCO)N2[C@H](c3ccccc3)[C@H](c3ccccc3)OC(=O)[C@H]2[C@@H]1C(=O)O | -0.0201
CC1CC/C=C\[C@H]2OC34C=CCN(c5ccc(Cl)cc5)C(=O)[C@H]3N(C(C)CO)C(=O)[C@]4(C)C2C(=O)O1 (some centres undefined) | -0.0099
CCOC(=O)C1=C[C@@H](C(C)C)N(S(=O)(=O)c2ccc(C)cc2)[C@H]1c1ccc(C(F)(F)F)cc1 | 0.127
OCCCC1=CC(c2ccc(CN3CCCC3)cc2)N(Cc2cc3c(cc2Br)OCO3)CC1 (centres undefined) | 0.112
CCCCCCCCCC(O)C1C=CC2C(=O)N(c3ccccc3)C(=O)C2N1Nc1cc(OC)c(OC)c(OC)c1 (centres undefined) | -0.163
COCCCNC(=O)[C@@]1(CCC(=O)OC(C)(C)C)N=C(c2ccc(OCCCO)cc2)O[C@H]1c1ccccc1N=[N+]=[N-] | 0.644
COc1cc(OC)c(C(O)C2C=CC3C(=O)N(Cc4ccccc4)C(=O)C3N2n2cnnc2)cc1Br (centres undefined) | 0.0208
C[N+](C)(C)CCCC[C@@H]1NC(=O)[C@@H]2C[C@H](C(=O)NCCCCCCN)[C@H](c3cccc(OCCO)c3)N2C1=O | 1.26
O=C1C2C=CC(C(O)C3CC=CCC3)N(Nc3ccccc3)C2C(=O)N1c1ccccc1 (centres undefined) | 0.401
C=CCNC(=O)[C@H]1[C@@H]2C(=O)O[C@@H](c3ccccc3)[C@@H](c3ccccc3)N2[C@@H](c2ccccc2OCCO)[C@]12C(=O)N(C(=O)OCCOC)c1ccc(C#CC3(O)CCCCCC3)cc12 | -0.0499
